# Reference: PubChem BioAssay (NCATS)
# Inconclusive results are not listed. A call without a number means that no potency is given here. The source made the active and inactive calls. The call rests on the fitted dose curve; in most records, active means well fitted curve in the direction sought with a large enough effect; inconclusive means small, poorly fitted or top-dose-only effect, or another doubt; inactive means no such curve, though single readings can be large; an effect the other way counts as inactive or inconclusive.
# Experiment: Confirmation and Secondary Assay for Modulators of Hemoglobin Beta Chain Splicing at IVS2 654 locus (AID 910);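 further: per-well total GFP intensity by laser scanning cytometry after 2-day treatment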
# Settings: HeLa EGFP-654 splicing reporter, GFP fluorescence, 48 h; series mostly up to 46.1 µM
# Outline: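 HeLa cells stably carrying EGFP interrupted by mutant beta-globin IVS2-654 intron (CMV-driven) were treated with compound for 2 days at 37C; corrected splicing was scored as total peak GFP intensity per well (488 nm excitation, 500-520 nm emission).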
row,SMILES,outcome
1,COc1ccc(C2Sc3ccccc3N(CCN(C)C)C(=O)C2OC(C)=O)cc1 (stereo not drawn),inactive
2,CCCCCCCCCCCC1=C(O)C(=O)C=C(O)C1=O,inactive
3,COc1ccc(-c2coc3cc(O)ccc3c2=O)cc1,inactive
4,Cc1cccc(C)c1OCC(C)N (stereo not drawn),inactive
5,O=c1cc(-c2ccccc2)oc2cc(O)cc(O)c12,inactive

# Experiment: qHTS Assay for Identification of Small Molecule Agonists for Thrombopoietin (TPO) Signaling Pathway (AID 917); further: potency means the concentration at half of the fitted maximal effect
# Settings: TPO signaling pathway reporter cells, agonist qHTS, stimulated with TPO at its EC50; series mostly up to 38.5 µM
# Outline: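 We measured Glycoprotein IIb promoter–luciferase output in IL-3-starved Ba/F3 murine cells expressing the human TPO receptor after 24 hrs at 37 C with compounds and 26 pM TPO.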
row,SMILES,Potency
1,Clc1ccc(Cn2c(CN3CCCC3)nc3ccccc32)cc1,inactive
2,NC(N)=Nc1nc(CSCC/C(N)=N/S(N)(=O)=O)cs1,inactive
3,COCCCCC(=NOCCN)c1ccc(C(F)(F)F)cc1,inactive
4,COc1cccc(-c2cc(=O)c3ccccc3o2)c1N,398 nM (active)
5,C[N+](C)(C)CC(=O)O,inactive
6,CC(=O)c1ccc(S(=O)(=O)NC(=O)NC2CCCCC2)cc1,inactive
7,CCN1CCC[C@H]1CNC(=O)c1cc(S(N)(=O)=O)ccc1OC,inactive
8,CCN(CC)C(=O)c1ccc(O)c(OC)c1,inactive

# Experiment: qHTS Assay for Identification of Small Molecule Antagonists for Thrombopoietin (TPO) Signaling Pathway (AID 918); further: potency means the concentration at half of the fitted maximal effect; nearly all actives have a fitted effect of over 60% in size
# Settings: TPO-dependent cell signaling reporter, antagonist mode
# Outline: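 Murine Ba/F3 cells stably expressing human TPO receptor and a Glycoprotein IIb promoter–luciferase reporter were IL-3-starved overnight, treated with compounds plus TPO (26 pM final, its EC50) for 24 hrs at 37 C, then read by luminescence.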
row,SMILES,Potency
1,CC1=C(/C=C/C(C)=C/C=C/C(C)=C/C(=O)Nc2ccc(O)cc2)C(C)(C)CCC1,10000 nM (active)
2,CC1(C)CCC2=C(O1)c1ccccc1C(=O)C2=O,1580 nM (active)
3,CC(C)(C)c1ccc(C(O)CCCN2CCC(C(O)(c3ccccc3)c3ccccc3)CC2)cc1 (stereo not drawn),2510 nM (active)

# Experiment: Cell Viability - LYMP2-001 (AID 921);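 further: cells exposed to compound for 24 h at 37 °C; nearly all actives have a fitted effect of over 70% in size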; further: potency means the concentration at half of the fitted maximal effect
# Settings: LYMP2-001 lymphoblastoid cell viability; series mostly up to 92.2 µM
# Outline: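 qHTS, 1536-well; lymphoblastoid cells, 24 hr compound, 37 C; ATP by CellTiter-Glo, 30 min RT; luminescence; Hill-fit AC50.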
row,SMILES,Potency
1,CC1=C(/C=C/C(C)=C/C=C/C(C)=C/C(=O)Nc2ccc(O)cc2)C(C)(C)CCC1,39800 nM (active)
2,O=C(O)Cc1cccc2ccccc12,inactive
3,O=C(O)c1cc(O)c2c(c1)C(=O)c1cccc(O)c1C2=O,inactive
4,CC(=O)O[C@]1(C(C)=O)CC[C@H]2[C@@H]3C=C(Cl)C4=CC(=O)[C@@H]5C[C@@H]5[C@]4(C)[C@H]3CC[C@@]21C,inactive
5,O=c1[nH]cnc2c1ncn2[C@H]1CC[C@@H](CO)O1,inactive
6,O=c1c(O)c(-c2ccc(O)cc2)oc2cc(O)cc(O)c12,inactive
7,CC(=O)c1ccc(S(=O)(=O)NC(=O)NC2CCCCC2)cc1,inactive

# Experiment: Confirmation and Secondary Assay for Modulators of Hemoglobin Beta Chain Splicing at IVS2 705 locus (AID 930);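 further: HeLa cells stably expressing the EGFP-705 splicing reporter; GFP fluorescence per well restored by corrected splicing of the IVS2-705 intron in EGFP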
# Settings: HeLa EGFP-705 splicing reporter, GFP fluorescence, 48 h; series mostly up to 46.1 µM
# Outline: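 Per-well GFP, captured at 1 x 8 µm resolution with 488 nm excitation, served as the read-out for HeLa EGFP-705 cells incubated 2 days with test compound versus DMSO.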
row,SMILES,outcome
1,COc1ccc(C2Sc3ccccc3N(CCN(C)C)C(=O)C2OC(C)=O)cc1 (stereo not drawn),inactive
2,CCCCCCCCCCCC1=C(O)C(=O)C=C(O)C1=O,inactive
3,COc1ccc(-c2coc3cc(O)ccc3c2=O)cc1,inactive
4,Cc1cccc(C)c1OCC(C)N (stereo not drawn),inactive
5,O=c1cc(-c2ccccc2)oc2cc(O)cc(O)c12,inactive
